“And” between values parts separate entries of the source, which are not always exact repeats. Equal entries are not always repeated. Screen size: about 16,000 compounds; about 5,700 (36%) were called active. Inconclusive results (about 24%) are left out. The call rests on the fitted dose curve; in most records, active means well fitted curve in the direction sought with a large enough effect; inconclusive means small, poorly fitted or top-dose-only effect, or effect the other way; inactive means no such curve, though single readings can be large or run the other way. The list shows a part of the results.
Target: Cytochrome P450 1A2 (Homo sapiens) (UniProt P05177)
Experiment: Cytochrome panel assay with activity outcomes
Conditions: recombinant CYP, pro-luciferin dealkylation, luminescence, p450-cyp1a2; series mostly up to 57.1 µM; activity, negative = inhibition: at the top concentration
On the % scale 0 is the no-effect control and ±100 the full control effect.

Sequence of Cytochrome P450 1A2 (Homo sapiens) (P05177 whole entry, looked up): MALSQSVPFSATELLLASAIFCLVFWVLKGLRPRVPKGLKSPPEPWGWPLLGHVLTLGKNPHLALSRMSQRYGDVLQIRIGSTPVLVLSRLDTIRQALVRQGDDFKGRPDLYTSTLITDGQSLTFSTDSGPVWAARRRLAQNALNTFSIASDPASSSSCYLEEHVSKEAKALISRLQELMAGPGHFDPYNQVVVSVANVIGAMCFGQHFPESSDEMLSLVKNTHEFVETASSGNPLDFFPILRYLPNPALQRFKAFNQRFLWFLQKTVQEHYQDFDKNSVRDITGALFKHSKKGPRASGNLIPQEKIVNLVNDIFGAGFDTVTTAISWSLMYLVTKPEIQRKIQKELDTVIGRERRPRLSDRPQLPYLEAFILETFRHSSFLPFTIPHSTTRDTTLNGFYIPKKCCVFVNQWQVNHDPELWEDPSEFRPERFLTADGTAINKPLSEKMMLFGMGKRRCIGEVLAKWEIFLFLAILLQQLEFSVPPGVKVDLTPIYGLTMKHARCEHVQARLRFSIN

| SMILES | activity, negative = inhibition | AC50 |
| --- | --- | --- |
| Cc1ccc(C(=O)NC(=S)Nc2cccc3nsnc23)cc1 | 5.9% (inactive) | – |
| CCn1c(=O)cc(SCC(=O)N2CCN(C(=O)c3ccco3)CC2)c2ccccc21 | -16.5% (inactive) | – |
| O=[N+]([O-])c1ccc2c(c1)S(=O)c1ccccc1-2 (stereo not drawn) | – | 0.2 µM (active) |
| CN1CCN(CCCNC(=O)c2ccc(CSCc3cccc(Cl)c3)o2)CC1 | -11% (inactive) | – |
| CCOC(=O)c1ccc(Nc2nc(C(=O)OCC)nc3ccccc23)cc1 | – | 0.891 µM (active) |
| Cc1ccc(NC(=O)c2cc([N+](=O)[O-])ccc2NCc2cccnc2)cc1Cl | – | 0.126 µM (active) |
| COC(=O)[C@@H]1C[C@H]1[C@@H](NC(=O)c1cc(C)on1)c1ccccc1 | – | 20 µM (active) |
| CCN(CC)CCC[C@H](C)Nc1c2ccc(Cl)cc2nc2ccc(OC)cc12 | – | 2 µM (active) and 1 µM (active) |
| O=C(O)[C@H](Cc1cc(I)c(O)c(I)c1)C1CCCCC1 | -8.77% [at 2.29 µM] (inactive) | – |
| CN(C)CCCN1CC(C(=O)O)CC1=O (stereo not drawn) | -1.61% (inactive) | – |
| CC(C)OC(=O)CSc1nc(-c2ccc(F)cc2)nc2ccc(F)cc12 | – | 1.12 µM (active) |
| Cc1csc(NC(=O)CNS(=O)(=O)c2cccs2)n1 | – | 12.6 µM (active) |
| Cc1cc(C)nc(NC(=O)CCCC(=O)O)c1 | -5.89% (inactive) | – |
| CC(=O)COC(=O)CCc1nc2ccccc2[nH]c1=O | – | 6.31 µM (active) |
| COc1cccc(NC(=O)CSc2nc3c(c(-c4ccco4)c2C#N)CCCC3)c1 | -1.32% (inactive) | – |
| CCCCN=C1N/C(=C\c2ccco2)C(=O)N1c1ccccc1 | – | 2 µM (active) |
| C=Cc1c(C)c2cc3[nH]c(cc4nc(cc5nc(cc1[nH]2)C(C)=C5CCC(=O)O)C(CCC(=O)O)=C4C)c(C)c3C=C | – | 6.31 µM (active) |
| FC(F)(F)c1ccccc1-c1ccc2ncnc(NC3CC3)c2c1 | – | 0.316 µM (active) |
| COc1ccc(NC(=O)CSc2nncn2C)c([N+](=O)[O-])c1 | – | 11.2 µM (active) |
| Cc1nc2ccccc2nc1SCC(=O)N1CCC(C)CC1 | – | 3.55 µM (active) |
| CCOC(=S)SCC(=O)O | -12.2% [at 11.4 µM] (inactive) | – |
| Cc1cccc(C)c1NC(=O)[C@H](C)N | -13.8% [at 25.6 µM] (inactive) | – |
| COc1ccc(Oc2ncc3nc(-c4cccs4)c(=O)n(C)c3n2)cc1 | – | 3.16 µM (active) |
| O=C(c1ccco1)N(CCC(c1ccccc1)c1ccco1)Cc1ccco1 (stereo not drawn) | – | 14.1 µM (active) |

| SMILES | activity, negative = inhibition | AC50 |
| --- | --- | --- |
| C[N+]1(C)CCC(OC(=O)C(c2ccccc2)c2ccccc2)CC1 | 7.34% (inactive) | – |
| CCOc1ccc(C(=O)Nc2ccc(NC(=O)c3ccco3)c(Cl)c2)cc1Br | -16.5% (inactive) | – |
| Cc1ccc(CS(=O)(=O)CCC(=O)NCCCN2CCCC2=O)cc1 | -15.9% (inactive) | – |
| O=C(O)c1cc(=O)cc(C(=O)O)[nH]1 | 2.72% (inactive) | – |
| CN(C)S(=O)(=O)c1nc(Cl)c2[nH]cnc2n1 | 2.44% [at 11.4 µM] (inactive) | – |
| COc1ccc(NC(=O)CSc2nc(-c3ccc(C)cc3)cc(C(F)(F)F)c2C#N)cc1 | 16.2% (inactive) | – |
| CC(C)NC(=O)N1CCCC2(CCN(C(=O)c3ccco3)CC2)C1 | 7.44% (inactive) | – |
| O=S(=O)(c1ccccc1)N1CCC[C@@]2(CCN(C(c3ccccc3)c3ccccc3)C2)C1 | -16.8% (inactive) | – |
| COc1cccc(NC(=S)N(CCc2nc3cc(C)c(C)cc3[nH]2)Cc2cccnc2)c1 | – | 14.1 µM (active) |
| Cc1ccc(C)c(Nc2nc3nonc3nc2N2CCOCC2)c1 | – | 5.01 µM (active) |
| COc1cccc(-c2ccc3ncnc(NCc4ccc(OC)cc4OC)c3c2)c1 | – | 2.51 µM (active) |
| Cc1oc(-c2ccccc2F)nc1CS(=O)(=O)CC(=O)NCCCN(C)C1CCCCC1 | -6.41% (inactive) | – |
| Cc1ccccc1NC(=S)NN1CCN(C)CC1 | -4.46% (inactive) | – |
| COc1cccc(Cn2c(=O)c(-c3ccc(Cl)cc3)nc3cnc(N4CCN(C)CC4)nc32)c1 | -16.3% (inactive) | – |
| CCCn1c(-c2ccccc2)nc2c(=O)n(C)c(=O)[nH]c21 | 16.6% (inactive) | – |
| CN1c2ccccc2Oc2c(c(=O)n(C)c(=O)n2C)C1c1cccc([N+](=O)[O-])c1 (stereo not drawn) | -15.5% (inactive) | – |
| N#Cc1ccc(CN2CCCC3(CCN(C(=O)c4cccc(F)c4)CC3)C2)cc1 | 1.62% (inactive) | – |
| COc1ccc(O[C@H]2C=C[C@@H](c3ccccc3)O[C@H]2CO/N=C(/C)CCC(=O)OC[C@@H]2O[C@H](C#Cc3ccccc3)C=C[C@@H]2Oc2ccc(C)cc2)cc1 | -5.99% [at 11.4 µM] (inactive) | – |
| CC1=C(CC(=O)O)c2cc(F)ccc2/C1=C\c1ccc(S(C)=O)cc1 (stereo not drawn) | – | 3.98 µM (active) and 12.6 µM (active) |
| O=C1Nc2cc(C(=O)N3CCOCC3)ccc2SC1N1CCOCC1 (stereo not drawn) | -4.43% (inactive) | – |
| CNc1ncnc2ccc(-c3cccc(OC)c3)cc12 | – | 0.501 µM (active) |
| O=c1c2ccc([N+](=O)[O-])c3cccc(c32)c2nc3ccccc3n12 | – | 3.55 µM (active) |
| COc1ccc2[nH]cc(CCNc3nc(-c4ccoc4)nc4ccccc34)c2c1 | – | 0.398 µM (active) |
| C=C1C(=O)C=C2CN(C(=O)c3ccccc3)[C@@](Cc3ccc(F)cc3)(C(=O)OC)[C@@H]12 | – | 15.8 µM (active) |

| SMILES | activity, negative = inhibition | AC50 |
| --- | --- | --- |
| COc1ccc(/C=C(/C(=O)Nc2ccccc2C(=O)NC(C)C)c2ccccc2)cc1 | – | 15.8 µM (active) |
| CCCCC/C=C\C[C@H](O)/C=C\c1cccc(C[C@H](O)CCCCO)n1 | -3.33% (inactive) | – |
| CC(=O)OC[C@H]1O[C@@H](O/N=C(\C)CCN2CCCc3nc(C)c(C)cc32)[C@H](OC(C)=O)[C@@H](OC(C)=O)[C@H]1OC(C)=O | 0.931% [at 11.4 µM] (inactive) | – |
| CNc1cc(-c2c(C)noc2C)ncn1 | – | 5.01 µM (active) |
| COc1cc(/C=C(/NC(=O)c2ccccc2)C(=O)Nc2ccccc2)c([N+](=O)[O-])cc1OC | -9.31% (inactive) | – |
| Cc1ccc(S(=O)(=O)c2cc(N3CCOCC3)nc(-c3ccccc3)n2)cc1 | – | 4.47 µM (active) |
| FC(F)(F)c1ccccc1-c1nc(Nc2ccncc2)c2ccccc2n1 | – | 10 µM (active) |
| CCCCN(CC)S(=O)(=O)c1ccc(C(=O)Nc2nnc(CSC)o2)cc1 | -27.9% (inactive) | – |
| CCc1nnc(NC(=O)C2CCN(C(=O)NC3CCCCC3)CC2)s1 | -6.52% (inactive) | – |
| Cc1cccc(NC(=S)N2CCC(N(C)CC3CCCO3)CC2)c1C (stereo not drawn) | 3.1% (inactive) | – |
| C[C@H](CCC(=O)NCC(=O)O)[C@H]1CC[C@H]2[C@H]3[C@@H](C[C@@H](O)[C@]12C)[C@]1(C)CC[C@H](O)C[C@@H]1C[C@@H]3O | -2.83% [at 25.6 µM] (inactive) | – |
| Cc1ccc(S(=O)(=O)N2CCN(S(C)(=O)=O)C2)cc1 | 14.9% (inactive) | – |
| CNc1nc(-c2c(C)noc2C)nc2ccccc12 | – | 0.0501 µM (active) |
| O=C(NNC(=O)C1CCCCC1)c1cnccn1 | 5.27% (inactive) | – |
| OC[C@@H]1O[C@@H](n2cnc3c(NC4CCCC4)ncnc32)[C@H](O)[C@H]1O | -4.01% (inactive) | – |
| C/C(=N\NC(=S)Nc1cccc(C)c1)c1ccccc1 | – | 0.891 µM (active) |
| Cc1ccc(S(=O)(=O)NC(=O)OC23COCN2COC3)cc1 | 7.51% [at 11.4 µM] (inactive) | – |
| Nc1nc(-c2ccccc2)c(-c2ccccc2)s1 | – | 2.82 µM (active) |
| CC1Cc2ccccc2N1C(=O)C1CCCCN1S(=O)(=O)c1ccccc1 (stereo not drawn) | -7.61% (inactive) | – |
| O=C(N/N=C/c1cccnc1)c1ccc([N+](=O)[O-])cc1 | – | 5.01 µM (active) |
| CN(C)S(=O)(=O)c1ccc(NC(=O)c2cc(F)c(F)cc2Cl)cc1 | 7.7% (inactive) | – |
| Nc1ccn([C@H]2O[C@@H](COP(=O)(O)O)[C@@H](O)[C@H]2O)c(=O)n1 | -23.3% [at 11.4 µM] (inactive) | – |
| COc1ccccc1CNc1cc(-c2ccoc2)ncn1 | – | 15.8 µM (active) |
| O=C(c1cnccn1)N1CCC2(CCN(Cc3nccs3)CC2)CC1 | -8.84% (inactive) | – |

| SMILES | activity, negative = inhibition | AC50 |
| --- | --- | --- |
| N=C(N)SCCc1ccncc1 | -17.8% [at 2.29 µM] (inactive) | – |
| Cc1nc(SCC(=O)Nc2c(C)n(C)n(-c3ccccc3)c2=O)nc(C)c1C | -3.65% (inactive) | – |
| CC(=O)Nc1ccc(NC(=O)C2CCN(S(=O)(=O)c3cccc4nonc34)CC2)cc1 | -2.52% (inactive) | – |
| COc1ccc(Oc2nc3ccccc3nc2C(F)(F)F)cc1 | – | 1.12 µM (active) |
| FC(F)(F)c1ccccc1-c1cncnc1NCc1cccnc1 | – | 20 µM (active) |
| CO[C@@H]1COC(=O)C/C=C\[C@@H](C)COC(=O)[C@H](Cc2ccccc2)NC(=O)C/C=C\[C@H]1C | 5.59% [at 11.4 µM] (inactive) | – |
| CO[C@H]1COC(=O)C/C=C\[C@@H](C)[C@H](OC)COC(=O)[C@H]2CCCN2C(=O)C/C=C\[C@@H]1C | 3.92% [at 11.4 µM] (inactive) | – |
| Cc1cc(NC(=O)C2CCCCC2)nc2c1c(=O)oc1ccccc12 | – | 3.16 µM (active) |
| Cc1ccc(C2C(C=Nc3c(C)n(C)n(-c4ccccc4)c3=O)=C(c3ccccc3)Oc3ccccc32)cc1 (stereo not drawn) | -7.15% (inactive) | – |
| CC(c1ccccc1C(O)c1ccccc1)N(C)C (stereo not drawn) | -10.1% (inactive) | – |
| C#CCCCO/N=C1/C[C@@H](O)[C@@H](O)[C@@H]2[C@@H]3C(=O)N([C@@H](C)c4ccccc4)C(=O)[C@H]3CC[C@H]12 | 0.735% [at 11.4 µM] (inactive) | – |
| CN(C)c1cc(-c2cccc(NS(C)(=O)=O)c2)ncn1 | – | 1.26 µM (active) |
| CC(C)NC[C@H](O)c1ccc2ccccc2c1 | – | 12.6 µM (active) |
| COc1ccc2c(c1OC)C(=O)OC2Nc1ncccc1C (stereo not drawn) | -10.2% (inactive) | – |
| O=C(CCc1ccccc1)Nc1nncs1 | – | 10 µM (active) |
| COc1ccc(Nc2ncc3c(n2)CC(c2ccc(C)cc2)CC3=O)cc1 (stereo not drawn) | – | 14.1 µM (active) |
| CCOC(=O)c1c(-c2ccc(C)o2)csc1NC(=S)NC(=O)N(C)C | – | 1.58 µM (active) |
| Cc1ccc(S(=O)(=O)N[C@H]2COC(=O)[C@@H](C)COC(=O)[C@H](C)NC(=O)C/C=C\[C@H]2C)cc1 | -11.4% [at 11.4 µM] (inactive) | – |
| O=C(CSc1nc2ccccc2[nH]1)Nc1c(F)cccc1F | – | 8.91 µM (active) |
| CN(C)C(=O)c1ccc(-c2ccc3ncnc(N4CCOCC4)c3c2)cc1 | -16.8% (inactive) | – |
| CC(C)N=c1scc(-c2ccco2)n1/N=C/c1ccc(O)c(O)c1 | – | 15.8 µM (active) |
